JMJD2C inh – blocks human GASC-1 demethylase activity; Q9H3R0; GST-JMJD2C(1-420) H3K9me3 demethylation, DELFIA europium; inhibition, % at 2.35 µM; 0.069% of 330,000 active;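 active = more than half of a compound's replicate wells show inhibition beyond 50%, single wells judged on their own value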;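 also: signal counts dimethyl H3K9 product captured on neutravidin plate; 0% = median of DMSO wells and 100% = 0.3 times that DMSO median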
Pemphigus Ab inh – human desmoglein-3 autoantibody binding inhibition; 0.48% of 310,000 active; binding (percent of control), % at 10 µM; DSG3-coupled beads, scFv-anti-DSG3-GFP binding, flow cytometry; stronger effect = lower value;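 active = binding more than 3 SD below its plate's average and above zero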;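 also: hits lower antibody fragment binding to DSG3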
PREPL inh – inhibits the human prolyl oligopeptidase-like enzyme; inhibition, % at 5.96 µM; recombinant PREPL, fluorescence polarization activity-based probe; Q4J6C6; 0.68% of 320,000 active; in the data active = inhibition above about 43%;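 also: 0% = enzyme with DMSO and 100% = wells lacking enzyme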
VLA-4 inh – inhibition in a human VLA-4 binding assay; inhibition, % (about 7 µM as worked out from the volumes in the protocol); 0.2% of 330,000 active; AID 2557; VLA-4 expressing cells, ligand binding flow cytometry; in the data active = inhibition above about 50%
GRK2 aptamer HTS – inhibitors of human GRK2 displacing RNA aptamer. P25098. bead flow cytometry, FAM-aptamer displacement from GRK2. inhibition of aptamer binding, % at 10 µM. 0.59% of 330,000 active. AID 488847;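 active = inhibition of aptamer binding above 40%, roughly 3 SD of noise, on plates passing a quality check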;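 also: median bead fluorescence of bound FAM aptamer so fluorescent compounds give negative values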
GRK2 CP1 – human GRK2 inhibition confirmation, cherry pick 1; bead-bound GRK2, FAM-aptamer displacement, flow cytometry; aptamer displacement, % at 10 µM; AID 504451; 4% of 2,000 active; shares compounds with GRK2 aptamer HTS;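 active = aptamer displacement above 40%, near three times the noise of non-fluorescent compounds, on plates passing quality checks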;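 also: negative values mostly reflect intrinsic compound fluorescence rather than true enhancement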
FAM quench CP1 – aptamer fluorescence quenching in GRK2 counter-screen; shares compounds with GRK2 aptamer HTS; Carboxyfluorescein RNA aptamer on beads, flow cytometry quenching; stronger effect = lower value; fluorescence response (% of DMSO), % at 10 µM; 2,000 tested, under 10 active; AID 504580;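 active = compounds that quench the bead-bound fluorescent RNA probe, cutting fluorescence to under half of the solvent control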;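 also: counterscreen run without GRK2 so only probe quenching by compound is measured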
* marks the source's active call; other numbers are inactive results; u = inconclusive; x = no result given. Most compounds without a hit are left out; they make up all but 1.6% or so of the library.

SMILES	JMJD2C inh	Pemphigus Ab inh	PREPL inh	VLA-4 inh	GRK2 aptamer HTS	GRK2 CP1	FAM quench CP1
CCOCCCN(C(=O)CNC(=O)c1ccco1)C(C(=O)NC1CCCC1)c1ccccc1C (stereo not drawn)	-32	77	10	5	56*	1	104
Cn1c(=O)c(=O)n(C)c2cc(S(=O)(=O)N3CCCC3C(=O)NCc3cccnc3)ccc21 (stereo not drawn)	1	99	4	-1	0	x	x
Cc1cccc(N2CCN(C(=O)c3cc(S(=O)(=O)N4CCOCC4)cn3C)CC2C)c1 (stereo not drawn)	u	104	2	18	7	x	x
CC1COC(=O)C(NNc2ccc(Cl)c(Cl)c2)=N1 (stereo not drawn)	7	104	4	-24	4	x	x
COC(=O)c1c(NC(=O)COC(=O)[C@@H](NS(=O)(=O)c2cccc(Cl)c2)C(C)C)sc2c1CCC2	6	121	-5	-12	0	x	x
CCOC(=O)c1oc2c(O)c(O)ccc2c(=O)c1-c1nncn1-c1ccccc1	-2	105	-13	19	0	x	x
O=C(CNC(=O)c1ccccc1F)N/N=C/c1ccc2c(c1)OCO2	4	x	4	1	82*	-2	101
Cc1cccc(N2CCN(C(=O)C3CCN(c4ncnc5c4nc4n5CCCCC4)CC3)CC2)c1C	16	x	40	-1	0	x	x
CC(C)CCNC(=O)CCn1c(=S)oc2ccccc21	u	98	11	-5	43*	1	97
Cn1c(SCC(=O)Nc2ccc(NC(=O)c3ccccc3)cc2)nnc1-c1ccncc1	-2	x	-8	-2	62*	-2	99
O=C(/C=C/c1ccccc1)OCC(=O)N1CCCC1	13	112	3	7	1	x	x
Oc1ccc(CN2CCCCC2)c2cccnc12	1	97	4	-4	3	x	x
CC(/C=C/c1ccco1)=N/NC(=O)Cc1cccs1	1	93	11	16	1	x	x
O=C(Cn1c(=O)c2cccn2c2ccc(F)cc21)NCCCN1CCN(c2ccccc2F)CC1	1	110	-32	2	0	-32	98
NC(=O)N/N=C/c1cccc(C(F)(F)F)c1	-12	94	7	0	0	x	x
Cc1cc(C(=O)N2CCc3ccccc32)c2cc(F)ccc2n1	-2	109	16	-11	76*	2	102
COc1cc(/C=C2/CC(C)OC2=O)c([N+](=O)[O-])cc1OC (stereo not drawn)	-1	108	2	1	3	x	x
COc1ccc(OC)c(NC(=O)c2cccc(NC(=O)c3ccccc3C(=O)O)c2)c1	-3	97	6	8	1	x	x
Cc1cc(NS(=O)(=O)c2c(C(=O)N3CCOCC3)c(C)n(C)c2C)ccc1Br	6	x	-2	5	45*	-4	103
CC(=O)OCC1OC(OC2C[C@]3(C)C(CC(O)C4C([C@](C)(CCC=C(C)C)OC5OC(CO)C(O)C(O)C5O)CC[C@]43C)[C@@]3(C)CCC(O)C(C)(C)C23)C(O[C@@H]2OC(C)C(O)C(O)C2O)C(O)C1O (stereo partly drawn)	40	101	16	25	11	x	x
O=C(C1=C(O)C(=O)N(CCCn2ccnc2)C1c1cccc(Br)c1)c1ccco1 (stereo not drawn)	-13	102	10	-9	2	x	x
Cc1cc(C)c(NC(=O)CN2C(=O)NC3(CCCCC3)C2=O)c(Cl)c1	-4	101	8	11	83*	3	96
O=C(NCCN1CCOCC1)c1cnn2c1NC(c1cccs1)CC2C(F)(F)F (stereo not drawn)	-2	96	-1	1	0	x	x
COc1cc(OC)cc(C(=O)NCc2ccc3c(c2)cc(C)n3C)c1	-9	92	19	-10	82*	3	98
Cc1ccc(-n2nc(C)c3c(C(=O)OCC(=O)N(C)C4CCS(=O)(=O)C4)cc(-c4ccccc4)nc32)cc1 (stereo not drawn)	10	83	8	0	19	x	x
O=C(O)c1ccc(N2CCCC2=O)cc1	-5	100	-3	8	52*	2	91
COc1ccc(-c2c(C)oc3cc(O)cc(O)c3c2=O)cc1OC	18	101	3	41	50*	1	102
COc1ccc(-c2cn3c(C)c(C(=O)N4CCCc5ccccc54)sc3n2)cc1	1	105	17	26	81*	0	97
CC(C)(C)c1ccc(C(=O)Cn2nc(C(=O)O)c3ccccc3c2=O)cc1	6	101	5	-33	0	x	x

Source: PubChem (several laboratories)
